The text below walks through data of PubChem BioAssay (EPA / NIEHS).

Activity calls are given as the source filed them. The calls were made as follows: active = hit-call score of the fitted dose curve at least 0.9, where 1 is the maximum; inactive = score below 0.9. *1 amine or outer side, *2 acyl side, *3 side chain or, on linkers, in order; H or OH if unused. Where a SMILES comes first, the peptide text is derived from it. Bridges are numbered along the chain shown (N, C = ends). Roman numbers before positions name the chains, in order. [ ]: non-standard residue; d: D form. Actinocin(9to1) = Cc1c2oc3c(C)ccc(C(=O)[*:1])c3nc-2c(C(=O)[*:2])c(N)c1=O; NMeV = CN[C@H](C(=O)O)C(C)C; Sar = CNCC(=O)O

Broadly, the AC50 is the midpoint of the concentration-response curve, whichever way the signal moves.

This assay deals with SRY-box transcription factor 17 (SOX17) Protein Expression, Deisenroth Lab, SOX17 (gene 64321). Nature of the assay: CCTE_Deisenroth_DEVTOX-GLR_Endo_SOX17: CCTE's DevTox GLR-Endo Assay Evaluation of SRY-box transcription factor 17 (SOX17) Protein Expression, Deisenroth Lab (AID 2284413). The method, then:
CCTE_Deisenroth_DEVTOX-GLR_Endo assay is a cell-based, multiplex-readout assay that uses RUES2-GLR, a human pluripotent cell line, with measurements taken at 48 hours after chemical dosing in a 384-well microplateCCTE_Deisenroth_DEVTOX-GLR_Endo_SOX17 is 1 of 4 assay components calculated from the CCTE_Deisenroth_DEVTOX-GLR_Endo assay and it measures the percentage of cells in an endoderm state. Using a type of inducible fluorescent protein reporter, gain-of-signal activity can be used to understand changes in gene expression with fluorescent microscopy. The percentage of SOX17+ cells are determined by calculating the number of SOX17+ cells divided by the cell count. To generalize the intended target to other relatable targets, this assay component is annotated to the transcription factor intended target family, where the subfamily is SRY-related HMG-box.Data from the assay component CCTE_Deisenroth_DEVTOX-GLR_Endo_SOX17 was analyzed as 1 assay endpoint. The endpoint is the percent change in SOX17+ cell population relative to the 0.2% DMSO control in the CCTE_Deisenroth_DEVTOX-GLR_Endo assay. This assay endpoint can be referred to as a primary readout since this assay has produced multiple assay endpoints where this one serves as a measure of endoderm differentiation.
All assay protocols are aligned to the DevTox GLR-Endo assay workflow. Cells are seeded into 384-well microplates for 24 hours prior to initiating differentiation in defined media for a total duration of 48 hours. A total of two chemical exposures are administered in 24-hour intervals during the 48-hour differentiation period. At the assay termination point, cells are fixed and stained with a fluorescent dye demarcating the nucleus. High-content imaging is used to acquire brightfield and fluorescent channel images across 5 fields per well. Cell identification and mean biomarker fluorescence intensities are calculated with image analysis software to determine the total cell counts for viability assessment and the biomarker expression frequency for each lineage-dependent assay. A typical experimental design tests a 10-point concentration series (1 nM - 200 uM) for 28 compounds in single technical replicate. Assay plate controls include non-differentiated pluripotent cells (baseline control), lineage-specific differentiated cells (differentiation control), and DMSO solvent exposed differentiated cells (solvent control). Experiments typically comprise a minimum of four experimental replicates (n=4).
Take `CCCCCN=C(N)N/N=C/c1c[nH]c2ccc(OC)cc12`: the half-maximal activity concentration (AC50) was 5.27 µM (active).

With `CCN(CC)CCNC(=O)c1c(C)[nH]c(/C=C2\C(=O)Nc3ccc(F)cc32)c1C`, the AC50 was 0.616 µM (active).

On to `Cc1nc(Nc2ncc(C(=O)Nc3c(C)cccc3Cl)s2)cc(N2CCN(CCO)CC2)n1`, for which the concentration at half-maximal activity (AC50) is 0.633 µM (active).

On to `Cc1nc2sccn2c(=O)c1CCN1CCC(=C(c2ccc(F)cc2)c2ccc(F)cc2)CC1`, for which the half-maximal activity concentration (AC50) is 11 µM (active).

In the case of `COc1cc2ncnc(Nc3ccc(F)c(Cl)c3)c2cc1OCCCN1CCOCC1`, the half-maximal activity concentration (AC50) is 5.78 µM (active).

For the molecule `CC1=C(/C=C/C(C)=C/C=C/C(C)=C\C(=O)O)C(C)(C)CCC1`, the concentration at half-maximal activity (AC50) is 0.119 µM (active).

Turning to `Cc1c2oc3c(C)ccc(C(=O)N[C@@H]4C(=O)N[C@H](C(C)C)C(=O)N5CCC[C@H]5C(=O)N(C)CC(=O)N(C)[C@@H](C(C)C)C(=O)O[C@@H]4C)c3nc-2c(C(=O)N[C@@H]2C(=O)N[C@H](C(C)C)C(=O)N3CCC[C@H]3C(=O)N(C)CC(=O)N(C)[C@@H](C(C)C)C(=O)O[C@@H]2C)c(N)c1=O` (I: T[dV]P[Sar][NMeV] / II: T[dV]P[Sar][NMeV]; ester I:1-I:C, II:1-II:C; linker I:N-II:N via Actinocin(9to1)), the concentration at half-maximal activity (AC50) is 4.42e-05 µM (active).

As for `COc1cc2c(Nc3ccc(Br)cc3F)ncnc2cc1OCC1CCN(C)CC1`, the AC50 is 4.83 µM (active).

On to `CNC(=O)c1cc(Oc2ccc(NC(=O)Nc3ccc(Cl)c(C(F)(F)F)c3)cc2)ccn1`, for which the half-maximal activity concentration (AC50) is 0.604 µM (active).

Turning to `O=C(c1ccc(F)cc1)C1CCN(CCn2c(=O)[nH]c3ccccc3c2=O)CC1`, the AC50 is 37.9 µM (active).

`O=C1Cc2cc(CCN3CCN(c4nsc5ccccc45)CC3)c(Cl)cc2N1`: the AC50 was 3.99 µM (active).

With `CN1CCN2c3ccccc3Cc3ccccc3C2C1` (stereo not given), the half-maximal activity concentration (AC50) is 34.1 µM (active).

For `Nc1cccc2c1CN(C1CCC(=O)NC1=O)C2=O` (stereo not given), the AC50 was 0.293 µM (active).

As to `Cc1ccc(NC(=O)c2ccc(CN3CCN(C)CC3)cc2)cc1Nc1nccc(-c2cccnc2)n1`, the concentration at half-maximal activity (AC50) is 14.2 µM (active).

With `O=c1[nH]c(=O)n([C@H]2C[C@H](O)[C@@H](CO)O2)cc1Br`, the concentration at half-maximal activity (AC50) is 0.657 µM (active).
